# From PubChem BioAssay (NCI)
# The panel holds about 83,000 compounds, 20% with a hit somewhere; the sample as a whole holds those more often.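 Single-dose data. Exposure time 48 hours. Values below 10 considered active.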 A number with no mark means an inactive call. Calls of active or inactive are those of the source.
# System: HT29 colon
# Assay: NCI-60 one-dose screen, 48 h (100 = growth as untreated, 0 = no growth, -100 = all killed)
# Settings: 10 µM unless noted
row,SMILES,growth
1,Cc1cccc(NCS(=O)(=O)O)c1,101%
2,O=C(O)c1ccccc1C(=O)c1ccc(I)cc1,90%
3,CC1(C)CC(=O)C2=C(C1)OC1=C(C(=O)CC(C)(C)C1)C2c1ccc(OCc2cn(-c3ccc(F)cc3F)nn2)cc1,96.9%
4,CC(C)(CCN=C(N)Nc1ccccn1)c1ccc(C(F)(F)F)cc1,-14.8% (active)
5,CC(=O)c1cc2c(c(O)c1C)C(=O)C(=O)c1c(O)cccc1-2,-15.5% (active)
6,O=C(Nc1ccc(F)cc1)Nc1ccc(Cl)c([N+](=O)[O-])c1,13.6%
7,C#C[C@H](O)/C=C/CCCCCCC#C[C@H](O)CC[C@@H](O)C#CCCCCCC/C=C/[C@@H](O)C#C,80.6%
8,O=C(Nc1ccc(-n2cc(-c3ccncc3)c(-c3ccc(O)c(Cl)c3)n2)cc1)c1ccc(Cl)c(C(F)(F)F)c1,-33.9% (active)
9,Cc1nccc2c3ccc(OCc4cn(Cc5ccc(Br)cc5)nn4)cc3n(CCCc3ccccc3)c12,80.7%
10,NCC(=O)NS(=O)(=O)OC[C@H]1O[C@@H](n2cnc3c(N)ncnc32)[C@H](O)[C@@H]1O,6% (active)
11,C[C@H]1C=C(C[C@@H](O)CC#CC#CCCCCC[C@@H](O)[C@H]2CCC(=O)O2)C(=O)O1,99.1%
12,CN1CCN(C(=O)/C=C/c2ccc([N+](=O)[O-])o2)CC1,81.8%
13,OCc1cnccc1NC12CC3CC(CC(C3)C1)C2,88.7%
14,Nc1nccc(=S)[nH]1,75.3%
15,COc1cc(C(=O)N2CCN(C(=O)c3cc(OC)c(OCc4ccccc4)cc3N)CC2)c(N)cc1OCc1ccccc1,116%
